Screens deposited in PubChem BioAssay by National Center for Advancing Translational Sciences (NCATS).
PLK1 PBD block = qHTS for Inhibitors of PLK1-PDB (polo-like kinase 1 - polo-box domain): Primary Screen | Serine/threonine-protein kinase PLK1 (Homo sapiens), P53350 | Plk1 PBD binding of FITC phosphopeptide, fluorescence polarization | Potency, µM, inactives show max response, negative = inhibition, most hits filed as inhibitors | hit rate 2.8% among 360,000 | AID 720504, 2013; further: series mostly up to about 57 µM; on the % scale 0 is the no-effect control and ±100 the full control effect; nearly all actives have a fitted effect of over 65% in size
Target sequence (P53350 whole entry, looked up, the tested form may be a part): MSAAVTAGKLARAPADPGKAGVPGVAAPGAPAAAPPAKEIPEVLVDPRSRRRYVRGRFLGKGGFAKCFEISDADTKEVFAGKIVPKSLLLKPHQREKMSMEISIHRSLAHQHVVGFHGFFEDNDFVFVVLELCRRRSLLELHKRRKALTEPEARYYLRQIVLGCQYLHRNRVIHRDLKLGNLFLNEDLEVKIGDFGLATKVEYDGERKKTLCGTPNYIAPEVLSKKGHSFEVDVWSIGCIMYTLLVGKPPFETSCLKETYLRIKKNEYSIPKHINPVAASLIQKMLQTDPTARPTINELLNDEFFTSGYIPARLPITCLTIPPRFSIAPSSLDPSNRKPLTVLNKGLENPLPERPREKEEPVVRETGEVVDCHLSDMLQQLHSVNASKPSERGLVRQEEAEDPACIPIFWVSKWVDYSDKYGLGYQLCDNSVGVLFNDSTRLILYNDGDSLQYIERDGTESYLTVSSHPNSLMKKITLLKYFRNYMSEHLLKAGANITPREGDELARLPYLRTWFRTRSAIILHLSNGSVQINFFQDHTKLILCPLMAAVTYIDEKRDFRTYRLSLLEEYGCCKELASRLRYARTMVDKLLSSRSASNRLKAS
BRCA1 expr up = qHTS Assay to Identify Small Molecule Activators of BRCA1 Expression. MCF7-BRCA1-FFLuc reporter, luminescence, 48 h; response scale: scaled: vehicle 0%, 10 µM genistein 100%. Potency, µM (doses to about 46.1 µM), for inactives: at the highest dose activation, most hits filed as activators. hit rate 1.1% among 380,000. AID 624202, 2012; further: nearly all actives have a fitted effect of over 80% in size
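48 h compound treatment of MCF7-BRCA1-FFLuc cells (phenol-red free MEM, 37 °C), then 15 min with luciferase substrate and luminescence imaging.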
Tb PFK block = qHTS Assay to Find Inhibitors of T. brucei phosphofructokinase. ATP-dependent 6-phosphofructokinase (Trypanosoma brucei brucei), O15648. T. brucei PFK, ADP-Glo luminescence. Potency, µM (titrated, usually from 57.5 µM), inactives show at the top dose activity, negative = inhibition, hits mostly inhibitors. hit rate 0.17% among 330,000. AID 485367, 2010;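 further: 0% = uninhibited 1x PFK enzyme wells and -100% = no-enzyme wells; nearly all actives have a fitted effect of over 60% in size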
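ADP-Glo luminescence quantified ADP after 45 min at room temperature, with 1.25 nM T. brucei PFK, 0.1 mM ATP and 0.5 mM fructose-6-phosphate in pH 8.0 TEA buffer. qHTS titrations up to 57 µM; curves classified by quality.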
VDR inhibitor = Inhibitors of the vitamin D receptor (VDR): qHTS | hit rate 0.93% among 400,000 | Potency, µM, inactives show max response, negative = inhibition, actives largely listed as inhibitors | VDR-SRC2-3 peptide fluorescence polarization, 2 h | AID 504847, 2011; further: on the % scale 0 is the no-effect control and ±100 the full control effect
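Measured by FP: displacement of SRC2-3 coactivator peptide from VDR by library compounds, following a two-hour ambient incubation.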
Numbers without * were called inactive. Only some compounds are listed: those with a hit (about 3.9% of all), similar ones and a draw of the others. The call rests on the fitted dose curve; in most records, active means well fitted curve in the direction sought with a large enough effect; inconclusive means small, poorly fitted or top-dose-only effect, or another doubt; inactive means no such curve, though single readings can be large; an effect the other way counts as inactive or inconclusive. Potency means the concentration at half of the fitted maximal effect.

C=CCSc1nccc(=O)[nH]1 was read as PLK1 PBD block 13.4µM*, BRCA1 expr up 0.0%, Tb PFK block 0.6% and VDR inhibitor inconclusive.
`CNc1nc(NCC2CCCCC2)c2sccc2n1` gave PLK1 PBD block 1.6% and BRCA1 expr up -39.8%.
`Cc1nc(-c2cccc(NC(=O)c3ccc(Br)o3)c2)cs1` gave PLK1 PBD block -6.2%, BRCA1 expr up 47.4%, Tb PFK block 2.0% and VDR inhibitor 1.3%.
For CCC(=O)N(Cc1ccco1)Cc1cc2cccc(C)c2n2nnnc12 the results were PLK1 PBD block -0.9%, BRCA1 expr up -2.0%, Tb PFK block 16.9% and VDR inhibitor 19.4%.
For CCOC(=O)c1ccc(N2C(=O)CC(SCC(=O)Nc3ccc(S(N)(=O)=O)cc3)C2=O)cc1 (stereo not given) the results were PLK1 PBD block 29.9µM*, BRCA1 expr up 3.3%, Tb PFK block 20.4% and VDR inhibitor inconclusive.
`COC(=O)c1ccc(Oc2nc(NC(C)C)nc(NC(C)C)n2)cc1` gave PLK1 PBD block -7.1%, BRCA1 expr up -12.4%, Tb PFK block -3.5% and VDR inhibitor 0.3%.
Screening COc1ccc(N2CC(O)=C(c3n(C)c4ccccc4[n+]3C)C2=N)cc1 returned PLK1 PBD block 26.7µM*, BRCA1 expr up -9.4%, Tb PFK block -1.4% and VDR inhibitor 3.6%.
`O=C(CSc1ccc2ccccc2c1)Nn1cnnc1` gave PLK1 PBD block -7.9%, BRCA1 expr up 17.6%, Tb PFK block 2.7% and VDR inhibitor 14.4%.
For COc1cc(/C=C2\N=C(C)OC2=O)cc(OC)c1OC the results were PLK1 PBD block -11.2%, BRCA1 expr up -0.3%, Tb PFK block 2.5% and VDR inhibitor 39.8µM*.
For CC(C)[C@H](N)c1nnc2n1N=C(c1ccc(Cl)cc1)CS2 the results were PLK1 PBD block 3.8%, BRCA1 expr up 2.3%, Tb PFK block -2.8% and VDR inhibitor 13.1%.
For CC1CCN(C(=O)COC(=O)c2ccc3c(c2)OCCO3)CC1 the results were PLK1 PBD block -1.1%, BRCA1 expr up inconclusive, Tb PFK block 3.1% and VDR inhibitor 6.5%.
`COc1ccc(-c2csc(N=C(N)N)n2)cc1` gave PLK1 PBD block -8.4%, BRCA1 expr up inconclusive, Tb PFK block 2.5% and VDR inhibitor 8.5%.
For CCCC(=O)N1CCN(c2ccc(NC(=O)c3cccs3)cc2)CC1 the results were PLK1 PBD block 23.8µM*, BRCA1 expr up 25.0%, Tb PFK block 1.2% and VDR inhibitor -16.6%.
`O=[N+]([O-])c1cc(-c2ncccn2)c([N+](=O)[O-])s1` gave PLK1 PBD block 2.67µM*, BRCA1 expr up -101.7%, Tb PFK block inconclusive and VDR inhibitor 35.5µM*.
`COC(=O)c1ccc(COC(=O)C2CCN(S(=O)(=O)c3ccccc3C(=O)OC)CC2)cc1` gave PLK1 PBD block -1.1%, BRCA1 expr up -14.6%, Tb PFK block 8.3% and VDR inhibitor -6.3%.
CCCSS/C(CCO)=C(/C)N(C=O)Cc1cnc(C)nc1N was read as VDR inhibitor 25.1µM*.
CCCNC(=O)CN1C(=O)NC(Cc2c[nH]c3ccccc23)C1=O (stereo not given) was read as PLK1 PBD block 26.7µM*, BRCA1 expr up -9.0%, Tb PFK block 1.0% and VDR inhibitor inconclusive.
Screening Cc1ccc(S(=O)(=O)Nc2ccc(Nc3ccccc3)cc2)cc1 returned PLK1 PBD block 7.3%, BRCA1 expr up 0.4%, Tb PFK block -7.3% and VDR inhibitor -1.7%.
`CC(C)(C)C(=O)O/N=C1/C(=O)N(c2ccccc2)c2ccccc21` gave PLK1 PBD block -23.3%, BRCA1 expr up -1.9%, Tb PFK block 4.2% and VDR inhibitor 0.3%.
Cc1[nH][nH]c(=O)c1C(c1ccc(-c2cccc(C(=O)O)c2)o1)c1c(C)[nH][nH]c1=O was read as PLK1 PBD block inconclusive, BRCA1 expr up inconclusive, Tb PFK block -1.0% and VDR inhibitor inconclusive.
For CCOc1ccccc1NC(=O)C(C)N(c1ccccc1)S(C)(=O)=O (stereo not given) the results were BRCA1 expr up 7.0% and VDR inhibitor 11.5%.
Screening Cc1nn(-c2ccccc2)c(/N=C/c2ccccc2O)c1-c1ccccc1 returned PLK1 PBD block -6.8%, BRCA1 expr up 12.6µM*, Tb PFK block -0.3% and VDR inhibitor -8.0%.
CCn1c(COc2cccc(C)c2)nnc1SCC(=O)NC1CCCC1 was read as PLK1 PBD block 29.9µM*, BRCA1 expr up 3.6%, Tb PFK block -1.4% and VDR inhibitor inconclusive.
Screening CCCn1c(=O)c(C(=O)NCCc2ccccc2)c(O)c2ccccc21 returned PLK1 PBD block -12.0%, BRCA1 expr up 24.7%, Tb PFK block -0.5% and VDR inhibitor 6.1%.
For COC(=O)CC1C(=O)NCCN1C(=S)NC(=O)c1sc2ccccc2c1Cl (stereo not given) the results were PLK1 PBD block 18.9µM*, BRCA1 expr up 18.4%, Tb PFK block -0.2% and VDR inhibitor -5.3%.
For O=C(Nc1ncccc1O)c1ccc(Oc2ccccc2)cc1 the results were PLK1 PBD block 29.9µM*, BRCA1 expr up 74.0%, Tb PFK block -21.4% and VDR inhibitor inconclusive.
For C=CCN(C(=O)CCC(=O)Nc1cc(C)on1)C(C(=O)NC1CCCC1)c1ccc(CC)cc1 (stereo not given) the results were PLK1 PBD block 26.7µM*, BRCA1 expr up -19.0%, Tb PFK block -2.4% and VDR inhibitor inconclusive.
For CC(OC(=O)[C@H](C)N=C1NS(=O)(=O)c2ccccc21)C(=O)Nc1ccc(F)c(F)c1F (stereo not given in full) the results were PLK1 PBD block -0.7% and BRCA1 expr up 10.9%.
`Cc1ccc(NC2=C/C(=N\S(=O)(=O)c3cccs3)c3ccccc3C2=O)c(C)c1` gave PLK1 PBD block -21.0%, BRCA1 expr up -97.4%, Tb PFK block -4.4% and VDR inhibitor -14.5%.
For CC(OC(=O)CSc1ccc([N+](=O)[O-])cc1)C(=O)NCc1ccccc1 (stereo not given) the results were PLK1 PBD block 4.74µM*, BRCA1 expr up -14.3%, Tb PFK block -8.7% and VDR inhibitor 79.4µM*.
Cc1cccc(NC(=O)c2ccc(Cl)nc2)n1 was read as PLK1 PBD block -2.6%, BRCA1 expr up 18.3%, Tb PFK block -5.1% and VDR inhibitor -12.3%.
`COC(=O)c1ccc(NC(=O)CN2CCC(NC(=O)c3ccccc3F)CC2)cc1` gave PLK1 PBD block -4.2% and BRCA1 expr up -7.3%.
`Cn1nnnc1SCC(=O)c1ccc(Br)s1` gave PLK1 PBD block inconclusive, BRCA1 expr up 3.6%, Tb PFK block 1.4% and VDR inhibitor inconclusive.
For Cc1ccc(S(=O)(=O)NNC(=O)c2ccc(C(=O)N(c3ccccc3)c3ccccc3)cc2)cc1 the results were BRCA1 expr up -22.1%.
Cc1ccc(CN2CCN(/N=C/c3cc(Br)cc(Br)c3O)CC2)cc1 was read as PLK1 PBD block 16.8µM*, BRCA1 expr up -27.9%, Tb PFK block 4.3% and VDR inhibitor inconclusive.
`CCOc1ccc(/C=C2/C(=N)N3OC(C)=CC3=NC2=O)cc1OC` gave PLK1 PBD block 21.2µM*, BRCA1 expr up 7.9%, Tb PFK block 0.2% and VDR inhibitor inconclusive.
`O=C(Cn1cc(COc2ccc(Br)cc2[N+](=O)[O-])nn1)c1ccc(O)cc1` gave PLK1 PBD block 26.7µM*, BRCA1 expr up 14.5% and VDR inhibitor -29.0%.
Screening COc1ccc2[nH]cc(CC(=O)O)c2c1 returned PLK1 PBD block -16.0%, BRCA1 expr up 2.8%, Tb PFK block 2.0% and VDR inhibitor -12.8%.
Screening CC(=O)NCCNc1ncnc2ccc(-c3ccoc3)cc12 returned VDR inhibitor 39.8µM*.
